# This is part of a sample that, as a whole, favours compounds with a hit. Of some 79,000 tested, about 15% had one in any assay. A number with no mark means an inactive call. Activity calls are given as the source filed them. Cut-off read from the data, not from the text of the source: active = growth inhibition above about 70%; inactive = the rest.
# Assays:
# [1] = NCI Yeast Anticancer Drug Screen. Data for the rad52 strain (AID 147);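 note: 0% = growth of vehicle-treated control cultures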; conditions: S. cerevisiae rad52 mutant growth inhibition, hits give high values
# Outline: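 Yeast strain carrying a DNA damage repair alteration was exposed to test compounds. Growth inhibition was measured relative to vehicle-treated controls.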
# [2] = NCI Yeast Anticancer Drug Screen. Data for the wt1 strain (AID 149);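 note: 0% = growth of vehicle-treated wt1 cultures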; conditions: S. cerevisiae wt1 strain (SPY 50644) growth inhibition, hits give high values
# Outline: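 Yeast wt1 strain exposed to compounds; growth inhibition measured relative to vehicle-treated controls.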
# [3] = NCI Yeast Anticancer Drug Screen. Data for the rad50EPP+ strain (AID 151);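 note: 0% = growth of vehicle-treated control cultures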; conditions: S. cerevisiae rad50 mutant strain, hits give high values
# Outline: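 Yeast strain carrying rad50 alteration (rad50EPP+) exposed to compounds; growth inhibition measured relative to vehicle-treated controls.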
# [4] = NCI Yeast Anticancer Drug Screen. Data for the mgt1 strain (AID 153); conditions: S. cerevisiae mgt1 mutant growth inhibition, hits give high values
# Outline: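 Yeast mgt1 strain (DNA repair/cell-cycle alteration panel) exposed to compounds; growth inhibition measured relative to vehicle-treated controls.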
# [5] = NCI Yeast Anticancer Drug Screen. Data for the rad50 strain (AID 155);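 note: 0% = growth of vehicle-only cultures of the same strain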; conditions: S. cerevisiae rad50 strain growth inhibition, hits give high values
# Outline: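 Yeast carrying a defined DNA repair defect were exposed to test compounds, and growth was compared with vehicle-treated controls to give percent inhibition.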
# [6] = NCI Yeast Anticancer Drug Screen. Data for the mec2-1 strain (AID 157); conditions: S. cerevisiae mec2-1 strain, hits give high values
# Outline: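 mec2-1 yeast strain, carrying an alteration in DNA damage repair or cell cycle control, was exposed to compounds; growth inhibition was measured relative to vehicle-treated controls.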
# [7] = NCI Yeast Anticancer Drug Screen. Data for the rad14 strain (AID 159);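 note: 0% = growth of vehicle-treated control cultures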; conditions: S. cerevisiae rad14 strain growth inhibition, hits give high values
# Outline: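 Yeast cells carrying a defined DNA-repair defect were exposed to compounds, and growth inhibition was calculated relative to vehicle-treated control cultures.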
# [8] = NCI Yeast Anticancer Drug Screen. Data for the sgs1 mgt1 strain (AID 161);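 note: 0% = growth of cultures given vehicle only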; conditions: S. cerevisiae sgs1 mgt1 strain, hits give high values
# Outline: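 This yeast growth screen uses a strain with defined DNA-repair lesions; compound-treated growth is compared with vehicle-treated growth.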
# [9] = NCI Yeast Anticancer Drug Screen. Data for the CLN2oe strain (AID 163);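 note: 0% = growth of vehicle-only control cultures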; conditions: S. cerevisiae CLN2oe strain, hits give high values
# Outline: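 Yeast cells carrying a defined cell-cycle control alteration were exposed to test compounds. Growth inhibition was scored against vehicle-treated control cultures.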
# [10] = NCI Yeast Anticancer Drug Screen. Data for the cln2 rad14 strain (AID 165);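 note: 0% = growth equal to vehicle treated cultures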; conditions: S. cerevisiae cln2 rad14 strain, hits give high values
# Outline: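 Yeast carrying cln2 and rad14 alterations (cell cycle control and DNA damage repair) were exposed to compounds. Growth inhibition was measured against vehicle-treated controls.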
# [11] = NCI Yeast Anticancer Drug Screen. Data for the bub3 strain (AID 167); conditions: S. cerevisiae bub3 mutant strain, hits give high values
# Outline: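 Compounds were applied to a genetically altered yeast strain carrying a cell-cycle control defect. Growth inhibition was scored against vehicle-treated controls.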
# [12] = NCI Yeast Anticancer Drug Screen. Data for the wt2 strain (AID 169);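 note: 0% = growth of vehicle-treated yeast cultures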; conditions: S. cerevisiae wt2 strain growth inhibition, hits give high values
# Outline: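 Yeast cells were exposed to test compounds, and growth inhibition was measured relative to vehicle-treated controls.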
# [13] = NCI Yeast Anticancer Drug Screen. Data for the sgs1 strain (AID 173);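 note: 0% = growth of vehicle-only control cultures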; conditions: S. cerevisiae sgs1 mutant, hits give high values
# Outline: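 Yeast mutant strains carrying defined defects in DNA damage repair or cell cycle control were exposed to test compounds. Growth inhibition was scored against vehicle-treated controls.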
# [14] = at 5.0 µM (retest, dose inferred, filed as 0.5)
# [15] = at 50.0 µM (retest, dose inferred, filed as 5.0)
smiles,measurement,setting,value
O=C(c1ccc(Cl)cc1Cl)C(Cl)Cl,growth inhibition,[1]; at 1.2 µM,4%
same,growth inhibition,[1]; at 3.7 µM,0%
same,growth inhibition,[1]; at 11.0 µM,14%
same,growth inhibition,[1]; at 33.0 µM,74% (active)
same,growth inhibition,[1]; at 100.0 µM,98% (active)
same,growth inhibition,[2]; at 1.2 µM,-1%
same,growth inhibition,[2]; at 3.7 µM,-6%
same,growth inhibition,[2]; at 11.0 µM,3%
same,growth inhibition,[2]; at 33.0 µM,56%
same,growth inhibition,[2]; at 100.0 µM,98% (active)
same,growth inhibition,[3]; at 1.2 µM,40%
same,growth inhibition,[3]; at 3.7 µM,53%
same,growth inhibition,[3]; at 11.0 µM,65%
same,growth inhibition,[3]; at 33.0 µM,94% (active)
same,growth inhibition,[3]; at 100.0 µM,96% (active)
same,growth inhibition,[4]; at 1.2 µM,-21%
same,growth inhibition,[4]; at 3.7 µM,-34%
same,growth inhibition,[4]; at 11.0 µM,-13%
same,growth inhibition,[4]; at 33.0 µM,68%
same,growth inhibition,[4]; at 100.0 µM,99% (active)
same,growth inhibition,[5]; at 1.2 µM,11%
same,growth inhibition,[5]; at 3.7 µM,11%
same,growth inhibition,[5]; [14],46%
same,growth inhibition,[5]; at 11.0 µM,13%
same,growth inhibition,[5]; at 33.0 µM,79% (active)
same,growth inhibition,[5]; [15],84% (active)
same,growth inhibition,[5]; at 50.0 µM,83.8% (active)
same,growth inhibition,[5]; at 100.0 µM,98% (active)
same,growth inhibition,[6]; at 1.2 µM,-22%
same,growth inhibition,[6]; at 3.7 µM,-24%
same,growth inhibition,[6]; [14],40%
same,growth inhibition,[6]; at 11.0 µM,-9%
same,growth inhibition,[6]; at 33.0 µM,81% (active)
same,growth inhibition,[6]; [15],82% (active)
same,growth inhibition,[6]; at 50.0 µM,85.5% (active)
same,growth inhibition,[6]; at 100.0 µM,98% (active)
same,growth inhibition,[7]; at 1.2 µM,-17%
same,growth inhibition,[7]; at 3.7 µM,-25%
same,growth inhibition,[7]; at 11.0 µM,-15%
same,growth inhibition,[7]; at 33.0 µM,53%
same,growth inhibition,[7]; at 100.0 µM,98% (active)
same,growth inhibition,[8]; [14],13%
same,growth inhibition,[8]; [15],99% (active)
same,growth inhibition,[8]; at 50.0 µM,83.8% (active)
same,growth inhibition,[9]; at 1.2 µM,-11%
same,growth inhibition,[9]; at 3.7 µM,-8%
same,growth inhibition,[9]; at 11.0 µM,-13%
same,growth inhibition,[9]; at 33.0 µM,18%
same,growth inhibition,[9]; at 100.0 µM,98% (active)
same,growth inhibition,[10]; [14],68%
same,growth inhibition,[10]; [15],98% (active)
same,growth inhibition,[10]; at 50.0 µM,53.6%
same,growth inhibition,[11]; at 1.2 µM,-20%
same,growth inhibition,[11]; at 3.7 µM,-11%
same,growth inhibition,[11]; [14],-4%
same,growth inhibition,[11]; at 11.0 µM,3%
same,growth inhibition,[11]; at 33.0 µM,80% (active)
same,growth inhibition,[11]; [15],96% (active)
same,growth inhibition,[11]; at 50.0 µM,88.8% (active)
same,growth inhibition,[11]; at 100.0 µM,97% (active)
same,growth inhibition,[12]; at 1.2 µM,-8%
same,growth inhibition,[12]; at 3.7 µM,-7%
same,growth inhibition,[12]; at 11.0 µM,16%
same,growth inhibition,[12]; at 33.0 µM,71% (active)
same,growth inhibition,[12]; at 100.0 µM,98% (active)
same,growth inhibition,[13]; at 1.2 µM,-14%
same,growth inhibition,[13]; at 3.7 µM,-14%
same,growth inhibition,[13]; at 11.0 µM,14%
same,growth inhibition,[13]; at 33.0 µM,80% (active)
same,growth inhibition,[13]; at 100.0 µM,98% (active)
COc1ccc(/C=C/C(=O)C(C)(C)Br)cc1,growth inhibition,[1]; at 1.2 µM,45%
same,growth inhibition,[1]; at 3.7 µM,89% (active)
same,growth inhibition,[1]; at 11.0 µM,95% (active)
same,growth inhibition,[1]; at 33.0 µM,97% (active)
same,growth inhibition,[1]; at 100.0 µM,98% (active)
same,growth inhibition,[2]; at 1.2 µM,4%
same,growth inhibition,[2]; at 3.7 µM,12%
same,growth inhibition,[2]; at 11.0 µM,15%
same,growth inhibition,[2]; at 33.0 µM,19%
same,growth inhibition,[2]; at 100.0 µM,33%
same,growth inhibition,[3]; at 1.2 µM,79% (active)
same,growth inhibition,[3]; at 3.7 µM,93% (active)
same,growth inhibition,[3]; at 11.0 µM,96% (active)
same,growth inhibition,[3]; at 33.0 µM,97% (active)
same,growth inhibition,[3]; at 100.0 µM,98% (active)
same,growth inhibition,[4]; at 1.2 µM,0%
same,growth inhibition,[4]; at 3.7 µM,9%
same,growth inhibition,[4]; at 11.0 µM,18%
same,growth inhibition,[4]; at 33.0 µM,27%
same,growth inhibition,[4]; at 100.0 µM,71% (active)
same,growth inhibition,[5]; at 1.2 µM,41%
same,growth inhibition,[5]; at 3.7 µM,74% (active)
same,growth inhibition,[5]; [14],75% (active)
same,growth inhibition,[5]; at 11.0 µM,88% (active)
same,growth inhibition,[5]; at 33.0 µM,93% (active)
same,growth inhibition,[5]; [15],96% (active)
same,growth inhibition,[5]; at 50.0 µM,94.5% (active)
same,growth inhibition,[5]; at 100.0 µM,96% (active)
same,growth inhibition,[6]; at 1.2 µM,24%
same,growth inhibition,[6]; at 3.7 µM,71% (active)

# Reference: PubChem BioAssay (NCI)
